Source: PubChem BioAssay (NCATS)
Several values for one entry are separate records, joined by “and”; a condition that tells them apart may be missing. Equal values may be shown once. Inconclusive results are not listed. Unmarked numbers belong to inactive results. Activity calls are given as the source filed them. The call rests on the fitted dose curve; in most records, active means well fitted cell-killing curve with a large enough effect; inconclusive means small, poorly fitted or top-dose-only effect, or effect the other way; inactive means no such curve, though single readings can be large or run the other way.

test: Viability qHTS for spleen associated tyrosine kinase inhibitor (SYKi) naive MV4-11 cells (AID 1963823); settings: MV4-11 AML viability, CellTiter-Glo luminescence, 72 h; series mostly up to 45 µM; viability (% of control): at the top concentration; further: nearly all actives have a fitted effect of over 40% in size
Outline: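 Cells: MV4-11, SYK inhibitor naive, 500 per well. Treatment: library compounds, 72 hr, 37 C, 5% CO2. Read-out: CellTiter-Glo luminescence after 10 min RT.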
Potency means the concentration at half of the fitted maximal effect.

Row | Compound | Potency | viability (% of control)
1 | O=C(NNc1nc2cc(F)ccc2n2cccc12)c1cnccn1 | 0.82 µM (active) | 
2 | CC(CCc1ccccn1)(CCc1ccccn1)C(=O)c1ccccc1 |  | 77.1%
3 | C=C[C@H]1C(O[C@@H]2O[C@H](CO)[C@@H](O)[C@H](O)[C@H]2O)OC=C2C(=O)N3CCc4c([nH]c5ccccc45)C3CC21 (some centres not stated) |  | 65.7% [at 17.3 µM]
4 | Cc1ccc(NS(=O)(=O)c2cc3c(cc2N[C@H](C)CO)NC(=O)CC3)cc1C | 20.6 µM (active) | 
5 | COc1cc2nc(C3CC3)nc(N3CCN(c4ccccc4OC)CC3)c2cc1OC | 16.4 µM (active) | 
6 | CC(C)CC1NC(=O)C(C)NC(=O)C(CC(C)C)OC(=O)CCCNC1=O (configuration not stated) |  | 88.8%
7 | CC(C)=CCC[C@](C)(O[C@@H]1O[C@H](CO[C@@H]2OC[C@H](O)[C@H](O)[C@H]2O)[C@@H](O)[C@H](O)[C@H]1O)[C@H]1CC[C@]2(C)[C@@H]1[C@H](O)C[C@@H]1[C@@]3(C)CC[C@H](O[C@@H]4O[C@H](CO)[C@@H](O)[C@H](O)[C@H]4O[C@@H]4O[C@H](CO)[C@@H](O)[C@H](O)[C@H]4O)C(C)(C)[C@@H]3CC[C@]12C |  | 68.3% [at 17.3 µM]
8 | CC(C)C(O)(CO)CCO[C@@H]1O[C@H](CO[C@H]2OC[C@](O)(CO)[C@H]2O)[C@@H](O)[C@H](O)[C@H]1O (some centres not stated) |  | 85.1% [at 17.3 µM]
9 | C/C=C/C=C/[C@@H]1O[C@](O)([C@H](CC)C(=O)NC/C=C/C=C(\C)[C@@H](OC)[C@@H](C)[C@@H]2O[C@H](/C=C/C=C/C=C(\C)C(=O)c3c(O)ccn(C)c3=O)[C@H](O)[C@@H]2O)[C@H](O)[C@H](O)C1(C)C |  | 84.2% [at 9.25 µM]
10 | O=S(=O)(c1cccc2ccccc12)n1ccc2ccc(N3CCN4CCCC4C3)cc21 (configuration not stated) | 23.1 µM (active) | 
11 | Cc1cc(=O)oc2cc(NC(=O)[C@H](CCC(=O)O)NC(=O)[C@H](CC(C)C)NC(=O)[C@H](CC(C)C)NC(=O)OCc3ccccc3)ccc12 |  | 63.6%
12 | CC(O)/C=C/C1(O)C(C)C(O[C@@H]2O[C@H](CO)[C@@H](O)[C@H](O)[C@H]2O)C(O)CC1(C)C (some centres not stated) |  | 67.9% [at 17.3 µM]
13 | CCCc1cc2c(N3CCN(C4=NCC(C)(C)S4)CC3)ncnc2s1 | 8.2 µM (active) | 
14 | COC(=O)C(C)C1CCC2(C)C(=O)C=CC(C)(O)C2C1O (configuration not stated) |  | 78.7%
15 | C[C@@H]1O[C@@H](O[C@H]2[C@@H](OC(=O)[C@]34CCC(C)(C)CC3C3=CCC5[C@@]6(C)C[C@H](O)[C@H](O[C@@H]7O[C@H](C(=O)O)[C@@H](O)[C@H](O)[C@H]7O)[C@@](C)(C(=O)O)C6CC[C@@]5(C)[C@]3(C)CC4)OC[C@H](O)[C@@H]2O)[C@H](O)[C@H](O)[C@H]1O[C@@H]1OC[C@@H](O)[C@H](O)[C@H]1O (some centres not stated) |  | 77.1% [at 9.25 µM]
16 | OCC1OC(Oc2cc(O)cc(/C=C/c3ccc(OC4OC(CO)C(O)C(O)C4O)cc3O)c2)C(O)C(O)C1O (configuration not stated) |  | 71.4% [at 17.3 µM]

Row | Compound | Potency | viability (% of control)
17 | C=C1CC23CC1CCC2C12OC(=O)C(C)(CCC1O)C2C3C(=O)O (configuration not stated) |  | 59.3%
18 | OC[C@H]1O[C@@H](OC/C=C/c2ccc(O)cc2)[C@H](O)[C@@H](O)[C@@H]1O |  | 79.7%
19 | COC(=O)CC1OC(C)C2=C(O)c3c(O)cccc3C(=O)C23OC13 (configuration not stated) | 1.14 µM (active) | 
20 | OCC1=CC[C@@H]2C=CO[C@@H](O[C@@H]3O[C@H](CO)[C@@H](O)[C@H](O)[C@H]3O)[C@H]12 |  | 85.7%
21 | CC(=O)N[C@H]1CCN(c2ccc(C3=NOC(CN[S+](=O)([O-])C(C)C)C3)cc2F)C1 (some centres not stated) |  | 65.6%
22 | CC1(CCC(=O)O)C(=O)C=CC23CC4CC(OC4(C)C2O)C13 (configuration not stated) |  | 69.5%
23 | COc1cccc(C(=O)NCCNc2nc3cc(C)cc(C)c3cc2C#N)c1 |  | 65.3%
24 | CC1=CC(=O)CC(C)(CO)C1(O)/C=C/C(C)O[C@@H]1O[C@H](CO)[C@@H](O)[C@H](O)[C@H]1O (some centres not stated) |  | 96.5% [at 17.3 µM]
25 | CC(=O)O[C@H]1[C@@H](O)[C@H](O[C@H]2[C@@H]3C=CO[C@@H](O[C@H]4O[C@@H](CO)[C@H](O)[C@@H](O)[C@@H]4O)[C@@H]3[C@@]3(CO)O[C@@H]23)O[C@@H](C)[C@@H]1OC(=O)/C=C/c1ccccc1 |  | 80.8% [at 17.3 µM]
26 | Cc1c(-c2ccc(O)cc2)n(Cc2ccc(OCCN3CCCCCC3)cc2)c2ccc(O)cc12 | 18.8 µM (active) and 8.33 µM (active) | 
27 | O=C(/C=C/c1ccc(O)cc1)OCC1=C[C@@H](O)[C@@H]2C=CO[C@@H](O[C@@H]3O[C@H](CO)[C@@H](O)[C@H](O)[C@H]3O)[C@H]12 |  | 72.9% [at 17.3 µM]
28 | Cc1c(C(=O)NCCCO)cnn1-c1nc(-c2cccc(C(F)(F)F)c2)cs1 | 14.6 µM (active) | 
29 | CCC(C)CNCC(=O)N1CCc2sccc2C1COc1cccc(C)c1 (configuration not stated) | 9.2 µM (active) | 
30 | COc1cc(C(=O)NC2CCN(C)CC2)c(F)cc1Nc1ncc2c(n1)N(C1CCCC1)CC(F)(F)C(=O)N2C | 0.0206 µM (active) | 
31 | C/C=C1\[C@H](O[C@@H]2O[C@H](CO)[C@@H](O)[C@H](O)[C@H]2O)OC=C(C(=O)OC)[C@H]1CC(=O)OC |  | 47% [at 17.3 µM]
32 | C=C(C)[C@@H](C)[C@H]1O[C@]23C[C@]4(CO2)C(CCC2[C@@]5(C)CC[C@H](O[C@@H]6OC[C@H](O)[C@H](O[C@@H]7O[C@H](CO)[C@@H](O)[C@H](O)[C@H]7O)[C@H]6O[C@@H]6O[C@@H](CO)[C@H](O)[C@H]6O)C(C)(C)C5CC[C@]24C)C3[C@@](C)(O)[C@@H]1OC(C)=O (some centres not stated) |  | 73.4% [at 9.25 µM]
